Results: PubChem BioAssay AID1778 (Sanford-Burnham Center for Chemical Genomics, 2009)
“And” between values parts separate entries of the source, which are not always exact repeats. Equal entries are not always repeated. Among all 290,000 compounds or so, about 260 (0.09%) were called active. No stated cut-off is given here; in the data, active means inhibition above about 50%; inactive means the rest. Many of the other results were omitted from the sample, so actives are more common in it than they were. Potency and affinity values are given separately.

Target: Kappa-type opioid receptor (Homo sapiens) (UniProt P41145)
Assay: kappa opioid receptor blockers – cell-based, luminescence, uHTS (AID 1778)
Conditions: KOR beta-arrestin recruitment, antagonist mode, active compounds read high; at 10 µM unless noted

Sequence of Kappa-type opioid receptor (Homo sapiens) (P41145 whole entry, looked up): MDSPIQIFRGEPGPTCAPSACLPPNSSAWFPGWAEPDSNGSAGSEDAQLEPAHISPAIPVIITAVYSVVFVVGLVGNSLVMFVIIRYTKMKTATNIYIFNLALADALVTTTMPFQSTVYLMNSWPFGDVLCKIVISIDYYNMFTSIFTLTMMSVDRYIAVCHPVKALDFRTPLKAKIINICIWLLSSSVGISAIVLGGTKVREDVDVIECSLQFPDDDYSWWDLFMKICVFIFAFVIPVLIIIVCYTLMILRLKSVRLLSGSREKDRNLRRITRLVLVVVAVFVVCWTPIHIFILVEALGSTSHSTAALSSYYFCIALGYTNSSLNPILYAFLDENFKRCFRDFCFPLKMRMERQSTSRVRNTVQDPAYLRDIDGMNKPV

Q: `COc1ccc(N2CCN(C(C)C(=O)N3CC(C)OC(C)C3)CC2)cc1` (stereo not drawn) was tested. Which inhibition did it give?
A: -2.4% (inactive)

Q: With `COc1ccccc1N1CCN(Cc2ccc(O)c3ncccc23)CC1` as the compound, how does the inhibition read?
A: -12.2% (inactive)

Q: `COCCN(C(=O)c1cccc(OC)c1)c1nnc(-c2ccncc2)s1` was tested. Which inhibition did it give?
A: 24.5% (inactive)

Q: How did the inhibition turn out when `COC(=O)C1c2ccccc2-c2ccccc21` was run?
A: -7.3% (inactive)

Q: How did the inhibition turn out when `CN1C(=CC=C2C=C(I)C(=O)C(I)=C2)C(C)(C)c2ccccc21` was run?
A: 68.2% (active)

Q: With `O=C(NCCc1nnc2ccc(N3CCCCCC3)nn12)c1ccccc1` as the compound, how does the inhibition read?
A: -2.6% (inactive)

Q: `N#CC(C#N)=C1C=CC=CN1/C(=C\c1ccccc1)C(=O)c1cccs1` was tested. Which inhibition did it give?
A: -1% (inactive)

Q: Which inhibition does the source give for `Cc1ccc(NC(=O)c2cc(N3C(=O)C=CC3=O)ccc2N2CCOCC2)cc1Cl` here?
A: -45.3% (inactive)

Q: How did the inhibition turn out when `Cc1sc2nc(-c3ccccn3)[nH]c(=O)c2c1-c1ccccc1` was run?
A: 49.2% (inactive)

Q: Which inhibition does the source give for `C/C(=N\NC(=O)COc1ccccc1-c1ccccc1)c1cccnc1` here?
A: -42.8% (inactive)

Q: With `COC(=O)Cc1cc(=O)n(-c2nc3ccccc3[nH]2)[nH]1` as the compound, how does the inhibition read?
A: 21.2% (inactive)

Q: Which inhibition does the source give for `O=C(C(Sc1ccccc1)c1ccc(Br)cc1)N1CCOCC1` (stereo not drawn) here?
A: 20.5% (inactive)

Q: With `CC(C)Cn1c(C(C)NC(=O)Cc2ccccc2)nc2ccccc21` (stereo not drawn) as the compound, how does the inhibition read?
A: -13.7% (inactive)

Q: `COc1ccccc1NC(=O)CN1CC(=O)Nc2ccccc21` was tested. Which inhibition did it give?
A: 0% (inactive)

Q: With `Cc1cccc(CSc2ccc3nnc(-c4ccccn4)n3n2)c1` as the compound, how does the inhibition read?
A: 8.5% (inactive)

Q: How did the inhibition turn out when `Fc1ccc2[nH]c3c(c2c1)CN(C(=S)NCc1ccccc1)CC3` was run?
A: -9.6% (inactive)

Q: `CCCCN(Cc1cc2cc(OC)ccc2[nH]c1=O)S(=O)(=O)c1ccc(C)cc1` was tested. Which inhibition did it give?
A: -44.3% [at 20 µM] (inactive)

Q: Which inhibition does the source give for `CCCCOc1ccc(C(=O)NNC(=S)NC(=O)CC)cc1` here?
A: 26.3% (inactive)

Q: Which inhibition does the source give for `Oc1c(CN2CCN(c3ccccc3)CC2)cc(Br)c2cccnc12` here?
A: 64% (active)

Q: With `O=C(Oc1ccc(Cl)c2cccnc12)c1cccc([N+](=O)[O-])c1` as the compound, how does the inhibition read?
A: -2.7% (inactive)

Q: With `O=C(COC(=O)c1c(F)cccc1F)NCCNC(=O)COC(=O)c1c(F)cccc1F` as the compound, how does the inhibition read?
A: -58.8% (inactive)

Q: How did the inhibition turn out when `Oc1ccc2ccccc2c1N=Nc1ccc(F)cc1` was run?
A: 6.7% (inactive) and 41.7% (inactive)

Q: Which inhibition does the source give for `COc1ccccc1-c1ccc(Nc2cccc(C(F)(F)F)c2)nn1` here?
A: -2.2% (inactive)

Q: `CSc1oc(-c2ccccc2)nc1S(=O)(=O)c1ccc(F)cc1` was tested. Which inhibition did it give?
A: -25.9% (inactive)

Q: `CCOc1ccc(C(=O)NC2CC3CCCC(C2)N3CC(C)C)cc1` (stereo not drawn) was tested. Which inhibition did it give?
A: -39% (inactive)

Q: `C(=C\CSc1ncn[nH]1)/CSc1ncn[nH]1` was tested. Which inhibition did it give?
A: 0.4% (inactive)

Q: How did the inhibition turn out when `O=C(c1cc(F)ccc1F)C1CCCN(C(=O)CCCN2CCCCC2=O)C1` (stereo not drawn) was run?
A: 20.7% (inactive)

Q: `CC(=O)Nc1ccc(NC(=O)c2nc(S(=O)(=O)Cc3ccccc3)ncc2Cl)cc1` was tested. Which inhibition did it give?
A: 23.7% (inactive)

Q: For `COc1ccc(CNC(=O)C2CCN(S(=O)(=O)c3cccc4nonc34)CC2)cc1`, which inhibition is on record?
A: -3.2% (inactive)

Q: `CCn1c(O)c(N=NC(=S)NCC2CCCO2)c2ccccc21` (stereo not drawn) was tested. Which inhibition did it give?
A: 60.6% (active)

Q: Which inhibition does the source give for `O=C(c1ccc(CS(=O)(=O)c2ccc(Br)cc2)o1)N1CCN(c2ccc(F)cc2)CC1` here?
A: 3.6% (inactive)

Q: For `COc1cc(NC(=O)CN2CCCCC2)c(C)cc1[N+](=O)[O-]`, which inhibition is on record?
A: 13% (inactive)

Q: Which inhibition does the source give for `COc1ccc(C(=O)Nc2ccc(S(=O)(=O)Nc3nccnc3OC)cc2)cc1` here?
A: -19% (inactive)

Q: With `CCCn1c2ccccc2c2cnn(CC(=O)NCCN(C)C)c(=O)c21` as the compound, how does the inhibition read?
A: -19% (inactive)

Q: Which inhibition does the source give for `CCOc1ccc2nc(N3C(=O)/C(=C/c4ccccc4)NC3=S)sc2c1` here?
A: 13.6% (inactive)

Q: How did the inhibition turn out when `COc1ccc(C)cc1N(C(=O)c1ccco1)C(C(=O)NC1CCCC1)c1ccc(N2CCOCC2)cc1` (stereo not drawn) was run?
A: 5.8% (inactive)

Q: Which inhibition does the source give for `COc1ccc(/C=C/c2ccc3cccc(O)c3n2)cc1Br` here?
A: -9.3% (inactive)

Q: Which inhibition does the source give for `CC(=O)c1cc2c(ccc3ccccc32)oc1=O` here?
A: -8.6% (inactive)

Q: Which inhibition does the source give for `Cc1cc([N+](=O)[O-])nn1CC(=O)NCCc1c[nH]c2ccccc12` here?
A: 4.9% (inactive)

Q: Which inhibition does the source give for `COc1ccccc1OC(C)C(=O)NNC(=S)NC1CCCC1` (stereo not drawn) here?
A: 1.5% (inactive)

Q: With `Oc1ccc(N=Nc2ccc3c(c2)OCO3)c2ccccc12` as the compound, how does the inhibition read?
A: 85.1% (active)

Q: How did the inhibition turn out when `COc1cccc(Cn2c(=O)c3[nH]cnc3n(-c3ccccc3C)c2=O)c1` was run?
A: 7.3% (inactive)

Q: How did the inhibition turn out when `O=C(NCc1cccnc1)C1c2ccccc2C(=O)N1C1CCCCCC1` (stereo not drawn) was run?
A: -16.6% (inactive)

Q: Which inhibition does the source give for `COc1cc(OC)c(OC)cc1/C=N/NC(=S)NCC1CCCO1` (stereo not drawn) here?
A: 1.1% (inactive)

Q: With `Cc1cc(=S)nc(-c2ccccn2)[nH]1` as the compound, how does the inhibition read?
A: -17.8% (inactive)

Q: Which inhibition does the source give for `COc1ccc(NC(=O)/C(Cl)=C(/Cl)S(=O)(=O)Cc2ccccc2)cn1` here?
A: 58.9% (inactive)

Q: How did the inhibition turn out when `O=[N+]([O-])c1cc(CN2CCN(c3ccccc3)CC2)c(O)c2ncccc12` was run?
A: 12% [at 20 µM] (inactive)

Q: With `COc1cc(/C=N/n2nnnc2N)ccc1OC(C)C` as the compound, how does the inhibition read?
A: 26.9% (inactive)

Q: `CCc1cc2c(=O)[nH]c(Cc3ccccc3)nc2s1` was tested. Which inhibition did it give?
A: -15.3% (inactive)

Q: How did the inhibition turn out when `Cc1ccc(C(=O)Sc2cccccc2=O)cc1` was run?
A: 88.3% (active)

Q: Which inhibition does the source give for `CC(=O)Nc1cccc(NC(=O)COc2nncc3ccccc23)c1` here?
A: 13.2% (inactive)

Q: `N#C/C(=C/c1ccco1)C(N)=S` was tested. Which inhibition did it give?
A: -13.4% (inactive)

Q: `N#CCCN(NC1=NS(=O)(=O)c2ccccc21)C(=O)c1ccccc1Br` was tested. Which inhibition did it give?
A: 8.1% (inactive)

Q: With `Oc1ccc(N=Nc2nc(-c3ccccc3)c(-c3ccccc3)[nH]2)cc1` as the compound, how does the inhibition read?
A: 32.4% (inactive)

Q: `CC(=O)Nc1ccc(S(=O)(=O)NCCC(=O)OCc2ccc([N+](=O)[O-])cc2)cc1` was tested. Which inhibition did it give?
A: 16.8% (inactive)

Q: Which inhibition does the source give for `CCOC(=O)C(CSCC(=O)c1ccc(Br)cc1)NC(=O)OC(C)(C)C` (stereo not drawn) here?
A: 3.7% (inactive)

Q: With `Cc1cn(-c2cc(C(=O)Nc3ccc(C)c(NC(=O)N4CCNC4=O)c3)cc(C(F)(F)F)c2)cn1` as the compound, how does the inhibition read?
A: -20% (inactive)

Q: How did the inhibition turn out when `Cc1cccc(Cc2cnc(N3C(=N)SC(c4ccccc4)C3=O)s2)c1` (stereo not drawn) was run?
A: -7.2% (inactive)

Q: How did the inhibition turn out when `COc1cccc(N=Nc2ccc3ccccc3c2O)c1` was run?
A: 1.7% [at 20 µM] (inactive)

Q: For `O=C(NC1CC2CCCC(C1)N2Cc1ccc(F)cc1)c1ccc(F)cc1` (stereo not drawn), which inhibition is on record?
A: 13.6% [at 20 µM] (inactive)

Q: `O=C(NCc1ccco1)c1cccc(C(F)(F)F)c1` was tested. Which inhibition did it give?
A: -35.4% [at 20 µM] (inactive)

Q: Which inhibition does the source give for `CCN(CC)CC#Cc1ccc(C)cc1` here?
A: -6.4% (inactive)

Q: With `O=C(O)c1cc(Nc2cc(Cl)c3nonc3c2[N+](=O)[O-])ccc1O` as the compound, how does the inhibition read?
A: -28% (inactive)

Q: `CNc1ccc(OC(F)F)cc1C(=O)c1ccccc1` was tested. Which inhibition did it give?
A: 17.2% (inactive)

Q: For `C/C(=N/NC(=O)c1cc2ccccc2cc1O)c1ccco1`, which inhibition is on record?
A: 17% (inactive)

Q: Which inhibition does the source give for `CC(C)CNS(=O)(=O)c1ccc(CCC(=O)N2CCC(C(N)=O)CC2)cc1` here?
A: -7.7% (inactive)

Q: `C/C(=N\NC(=O)c1cccc(Br)c1)c1cccnc1` was tested. Which inhibition did it give?
A: -7.4% (inactive)

Q: How did the inhibition turn out when `CC(NC(=O)Cn1nc(C(=O)O)c2ccccc2c1=O)C12CC3CC(CC(C3)C1)C2` (stereo not drawn) was run?
A: -21.3% (inactive)

Q: How did the inhibition turn out when `CCC1CCC(C(=O)NC(C(=O)NCCc2ccc(S(N)(=O)=O)cc2)C(C)C)CC1` (stereo not drawn) was run?
A: -31% (inactive)

Q: How did the inhibition turn out when `O=C1CNC(=S)N1c1nc2ccccc2s1` was run?
A: 18.9% (inactive)

Q: With `COc1c(F)c(F)c(C(=O)O)c(Nc2ccccc2)c1F` as the compound, how does the inhibition read?
A: 4.7% (inactive)

Q: With `CCC(=O)N1CC2(CC(c3cccc(NC(=O)COc4ccc(Cl)cc4)c3)=NO2)C[C@@H]1C(N)=O` (stereo partly drawn) as the compound, how does the inhibition read?
A: 8.3% (inactive)

Q: Which inhibition does the source give for `Cc1ccc(Sc2cc(NCCCO)c([N+](=O)[O-])c3nonc23)cc1` here?
A: 5.8% (inactive)

Q: `O=C(Nc1ccc(N2CCOCC2)c([N+](=O)[O-])c1)c1ccco1` was tested. Which inhibition did it give?
A: 11.4% (inactive)

Q: `COc1ccccc1NC(=O)c1cc2c(CO)cnc(C)c2oc1=Nc1cccc(C(N)=O)c1` was tested. Which inhibition did it give?
A: 21.7% (inactive)

Q: How did the inhibition turn out when `O=C(Nc1cccc(F)c1)N1CC=C(n2c(=O)[nH]c3ccccc32)CC1` was run?
A: 46.2% (inactive)

Q: `COc1ccc(N2CCN(CCCNC(=O)C(=O)c3c(C)[nH]c4ccccc34)CC2)cc1` was tested. Which inhibition did it give?
A: 15.4% (inactive)

Q: With `O=C(Oc1ccc(Cl)c2cccnc12)c1ccco1` as the compound, how does the inhibition read?
A: 6.4% (inactive)

Q: For `CCOc1ccc(C(=O)/C=C/Nc2ccc(S(=O)(=O)N=C(N)N)cc2)cc1`, which inhibition is on record?
A: 1% (inactive)

Q: For `CCOc1cc(/C=C2\SC(=N)N(c3nccs3)C2=O)ccc1OCCN1CCOCC1`, which inhibition is on record?
A: -3.5% (inactive)

Q: How did the inhibition turn out when `O=C(NNC(=O)C1CC=CCC1C(=O)O)c1cccs1` (stereo not drawn) was run?
A: 30.6% (inactive)

Q: With `CC(CCc1ccccc1)NC(=O)c1cccc(F)c1` (stereo not drawn) as the compound, how does the inhibition read?
A: -19.3% [at 20 µM] (inactive)

Q: `C/C(=N/NC(=O)c1ccccn1)c1ccc(O)cc1` was tested. Which inhibition did it give?
A: 12.9% (inactive)

Q: With `CCCCn1c(-c2cccs2)nc2oc3ccccc3c(=O)c2c1=O` as the compound, how does the inhibition read?
A: 17.8% (inactive)

Q: How did the inhibition turn out when `O=C(CCCCCN1C(=O)c2ccccc2C1=O)Oc1ccc2c3c(c(=O)oc2c1)CCC3` was run?
A: -61.9% (inactive)

Q: Which inhibition does the source give for `O=C1/C(=C/c2ccc(O)c(O)c2)SC(=S)N1Nc1ccccc1` here?
A: 35.5% (inactive)

Q: For `O=C(NNc1ccccn1)C(c1ccccc1)c1ccccc1`, which inhibition is on record?
A: 11.4% (inactive)

Q: For `CCC1CCCCN1C(=O)CSc1nc(N)cc(N)n1` (stereo not drawn), which inhibition is on record?
A: 0.8% [at 20 µM] (inactive)

Q: `O=C(Nc1cccc(C(=O)O)c1)/C(=C\c1ccccc1)NC(=O)c1cccc2ccccc12` was tested. Which inhibition did it give?
A: -20.3% [at 20 µM] (inactive)

Q: `CCNc1cc(Nc2c(C)n(C)n(-c3ccccc3)c2=O)c([N+](=O)[O-])c2nonc12` was tested. Which inhibition did it give?
A: 13.1% (inactive)

Q: How did the inhibition turn out when `Cc1ccc(-c2nc(N/N=C/c3ccncc3)c3ccccc3n2)cc1` was run?
A: 2.4% (inactive)

Q: `Oc1ccc(N=Nc2ccc3c(c2)OCCO3)c(O)c1` was tested. Which inhibition did it give?
A: 34.9% (inactive)

Q: For `O=C1COc2ccc(-c3csc(=Nc4ccc(OC(F)F)cc4)n3CC3CCCO3)cc2N1` (stereo not drawn), which inhibition is on record?
A: 14.3% (inactive)
